Tested on: Vero E6 infected with SARS-CoV-2
Experiment: inhibition of SARS-CoV-2 cytopathic effect; higher = more antiviral protection, active = above 15
Details: 48 h

Measured: inhibition of SARS-CoV-2 cytopathic effect

C[C@H]1CO[C@@H]2Cn3cc(C(=O)NCc4ccc(F)cc4F)c(=O)c(O)c3C(=O)N12
inactive: 1 nM 0% | 8.33 nM 1.03% | 100 nM 1.79% | 833.33 nM 1.33% | 10000 nM -0.84%

O=C(OCC(COC(=O)c1cccnc1)(COC(=O)c1cccnc1)COC(=O)c1cccnc1)c1cccnc1 [niceritrol]
inactive: 1 nM -3.51% | 8.33 nM -0.29% | 100 nM 2.18% | 833.33 nM 0.03% | 10000 nM 6.17%

NC(=O)C1=CN([C@@H]2O[C@H](COP(=O)(O)OP(=O)(O)OC[C@H]3O[C@@H](n4cnc5c(N)ncnc54)[C@H](OP(=O)(O)O)[C@@H]3O)[C@@H](O)[C@H]2O)C=CC1
inactive: 1 nM 0.75% | 8.33 nM 3.17% | 100 nM 2.16% | 833.33 nM 0.8% | 10000 nM -1.27%

C[C@@H]1CN([C@H]2CC[C@](C#N)(c3ccc(F)cc3)CC2)CC[C@]1(C(=O)O)c1ccccc1 [levocabastine]
inactive: 1 nM 1.53% | 8.33 nM 0.57% | 100 nM -0.86% | 833.33 nM 1.81% | 10000 nM -0.71%

O=C(NC(O)C(Cl)(Cl)Cl)NC(O)C(Cl)(Cl)Cl (stereo not given) [dicloralurea]
inactive: 1 nM -4.23% | 8.33 nM -2.71% | 100 nM -0.82% | 833.33 nM -3.4% | 10000 nM -4.69%

Oc1cc(O)cc(O)c1 [phloroglucin]
inactive: 1 nM 3.42% | 8.33 nM 1.38% | 100 nM 2.28% | 833.33 nM 2.17% | 10000 nM -2.03%

CCN(CC)C(=O)N[C@H]1C[C@@H]2c3cccc4[nH]cc(c34)C[C@H]2N(C)C1 [terguride]
inactive: 1 nM -0.35% | 8.33 nM -0.23% | 100 nM -0.57% | 833.33 nM -2.15% | 10000 nM -0.04%

NC[C@@](O)(c1ccc(Cl)cc1)c1ccc(-c2cn[nH]c2)cc1
inactive: 1 nM -0.97% | 8.33 nM 1% | 100 nM -2.8% | 833.33 nM -3.57% | 10000 nM -13.7%

O=C1NC(=O)/C(=C/c2ccc3nccc(-c4ccncc4)c3c2)S1
inactive: 1 nM -0.58% | 8.33 nM -1.8% | 100 nM 1.55% | 833.33 nM 2.78% | 10000 nM -1.1%

COc1cc2c(Oc3ccc4[nH]c(C)cc4c3F)ccnc2cc1OCC1(N)CC1 [anlotinib]
inactive: 1 nM 1.84% | 8.33 nM -1.41% | 100 nM 1.56% | 833.33 nM 1.39% | 10000 nM -7.82%

C#CCOC(=O)C1=CCCN(C)C1 [arecaidine-propargyl-ester]
inactive: 1 nM -3.75% | 8.33 nM 0.55% | 100 nM -0.74% | 833.33 nM -1.69% | 10000 nM 2.67%

NC(=O)c1cn(Cc2c(F)cccc2F)nn1 [rufinamide]
inactive: 1 nM 2.25% | 8.33 nM 1% | 100 nM 2.89% | 833.33 nM 1.75% | 10000 nM 3.51%

CN1CCN(c2nc3ccccc3nc2Cl)CC1
inactive: 1 nM -3.46% | 8.33 nM -0.96% | 100 nM -3.46% | 833.33 nM 0.73% | 10000 nM 5.89%

CCCCOc1cc(C(=O)NCCN(CC)CC)c2ccccc2n1 [cinchocaine]
inactive: 1 nM -2.14% | 8.33 nM -0.71% | 100 nM 1.11% | 833.33 nM 3.8% | 10000 nM 0.77%

Cc1cccc(Oc2nc3c(C)cccn3c(=O)c2/C=C(\C#N)c2nc3ccccc3s2)c1
inactive: 1 nM -0.1% | 8.33 nM 1.16% | 100 nM 0.8% | 833.33 nM 3.43% | 10000 nM 0.62%

CN(C)CCCn1cc(C2=C(c3c[nH]c4ccccc34)C(=O)NC2=O)c2ccccc21
inactive: 1 nM 2.56% | 8.33 nM 1.35% | 100 nM 1.36% | 833.33 nM 0.57% | 10000 nM 13.2%

N[C@@H](Cc1c[nH]c2ccc(O)cc12)C(=O)O [5-hydroxytryptophan]
inactive: 1 nM -0.86% | 8.33 nM 0.52% | 100 nM 1.04% | 833.33 nM 2.16% | 10000 nM 2.55%

CCN1C(=O)NC(c2ccccc2)C1=O (stereo not given) [ethotoin]
inactive: 1 nM 0.06% | 8.33 nM 4.06% | 100 nM 2.41% | 833.33 nM 2.46% | 10000 nM -0.15%

C[C@H](NC[C@H](O)CP(=O)(O)Cc1ccccc1)c1ccc(Cl)c(Cl)c1
inactive: 1 nM 2.41% | 8.33 nM 3.89% | 100 nM 1.35% | 833.33 nM 1.79% | 10000 nM 4.47%

C[C@H]1[C@H](C)CC[C@]2(C(=O)O)CC[C@]3(C)C(=CC[C@@H]4[C@@]5(C)C[C@@H](O)[C@H](O)C(C)(C)[C@@H]5CC[C@]43C)[C@H]12 [corosolic-acid]
inactive: 1 nM -3.62% | 8.33 nM -0.43% | 100 nM -0.51% | 833.33 nM -4.03% | 10000 nM -1.21%
